Where a chain is given by its changes, count along the chain named. Whole data set: some 16,000 sequences, median “ka relative to ugcaugu” near 0.0091, cut for the highest 2% near 0.032. For the sample, the highest values were picked, then their nearest neighbours and some sequences at random.
B1: ACAGACA (DNA:RNA)
RNA: GGGAGACCGGAAUUCAGAUUGUCCACAGACAUUAAAUCCCGUCGUAGCCACCA
DNA 1: CAATCTGAATTCCGGTCTCCC
DNA 2: TGGTGGCTACGACGGGATT
B2: UCACUAC (DNA:RNA)
RNA: B1 RNA with A25U, G28C, A29U, C30A, A31C
DNA 1: CAATCTGAATTCCGGTCTCCC
DNA 2: TGGTGGCTACGACGGGATT
B3: GGCAAAG (DNA:RNA)
RNA: B1 RNA with A25G, C26G, A27C, G28A, C30A, A31G
DNA 1: CAATCTGAATTCCGGTCTCCC
DNA 2: TGGTGGCTACGACGGGATT
B4: UGUCUUG (DNA:RNA)
RNA: GGGAGACCGGAAUUCAGAUUGUCCUGUCUUGUUAAAUCCCGUCGUAGCCACCA
DNA 1: CAATCTGAATTCCGGTCTCCC
DNA 2: TGGTGGCTACGACGGGATT
B5: UGUCGUG (DNA:RNA)
RNA: B4 RNA with U29G
DNA 1: CAATCTGAATTCCGGTCTCCC
DNA 2: TGGTGGCTACGACGGGATT
B6: UGGAAUG (DNA:RNA)
RNA: B4 RNA with U27G, C28A, U29A
DNA 1: CAATCTGAATTCCGGTCTCCC
DNA 2: TGGTGGCTACGACGGGATT
B7: UGGAUCG (DNA:RNA)
RNA: B4 RNA with U27G, C28A, U30C
DNA 1: CAATCTGAATTCCGGTCTCCC
DNA 2: TGGTGGCTACGACGGGATT
B8: UGGAUCU (DNA:RNA)
RNA: B4 RNA with U27G, C28A, U30C, G31U
DNA 1: CAATCTGAATTCCGGTCTCCC
DNA 2: TGGTGGCTACGACGGGATT
B9: UGGAGAG (DNA:RNA)
RNA: B4 RNA with U27G, C28A, U29G, U30A
DNA 1: CAATCTGAATTCCGGTCTCCC
DNA 2: TGGTGGCTACGACGGGATT
B10: UGUUGUC (DNA:RNA)
RNA: B4 RNA with C28U, U29G, G31C
DNA 1: CAATCTGAATTCCGGTCTCCC
DNA 2: TGGTGGCTACGACGGGATT
B11: UGGAGUG (DNA:RNA)
RNA: B4 RNA with U27G, C28A, U29G
DNA 1: CAATCTGAATTCCGGTCTCCC
DNA 2: TGGTGGCTACGACGGGATT
B12: UGGAGAA (DNA:RNA)
RNA: B4 RNA with U27G, C28A, U29G, U30A, G31A
DNA 1: CAATCTGAATTCCGGTCTCCC
DNA 2: TGGTGGCTACGACGGGATT
B13: UGGAUCC (DNA:RNA)
RNA: B4 RNA with U27G, C28A, U30C, G31C
DNA 1: CAATCTGAATTCCGGTCTCCC
DNA 2: TGGTGGCTACGACGGGATT
B14: UGUCGUC (DNA:RNA)
RNA: B4 RNA with U29G, G31C
DNA 1: CAATCTGAATTCCGGTCTCCC
DNA 2: TGGTGGCTACGACGGGATT
B15: UGGAGAU (DNA:RNA)
RNA: B4 RNA with U27G, C28A, U29G, U30A, G31U
DNA 1: CAATCTGAATTCCGGTCTCCC
DNA 2: TGGTGGCTACGACGGGATT
B16: CAGAAAA (DNA:RNA)
RNA: B1 RNA with A25C, C26A, A27G, G28A, C30A
DNA 1: CAATCTGAATTCCGGTCTCCC
DNA 2: TGGTGGCTACGACGGGATT
B17: UGGGUAG (DNA:RNA)
RNA: B4 RNA with U27G, C28G, U30A
DNA 1: CAATCTGAATTCCGGTCTCCC
DNA 2: TGGTGGCTACGACGGGATT
B18: CCCAAGA (DNA:RNA)
RNA: B1 RNA with A25C, A27C, G28A, C30G
DNA 1: CAATCTGAATTCCGGTCTCCC
DNA 2: TGGTGGCTACGACGGGATT
B19: UCGCCGG (DNA:RNA)
RNA: B4 RNA with G26C, U27G, U29C, U30G
DNA 1: CAATCTGAATTCCGGTCTCCC
DNA 2: TGGTGGCTACGACGGGATT
B20: CUAGUGU (DNA:RNA)
RNA: B1 RNA with A25C, C26U, A29U, C30G, A31U
DNA 1: CAATCTGAATTCCGGTCTCCC
DNA 2: TGGTGGCTACGACGGGATT
B21: UGCUCCU (DNA:RNA)
RNA: B4 RNA with U27C, C28U, U29C, U30C, G31U
DNA 1: CAATCTGAATTCCGGTCTCCC
DNA 2: TGGTGGCTACGACGGGATT
B22: GAUCGAC (DNA:RNA)
RNA: B4 RNA with U25G, G26A, U29G, U30A, G31C
DNA 1: CAATCTGAATTCCGGTCTCCC
DNA 2: TGGTGGCTACGACGGGATT
B23: GAGAGCC (DNA:RNA)
RNA: B1 RNA with A25G, C26A, A27G, G28A, A29G, A31C
DNA 1: CAATCTGAATTCCGGTCTCCC
DNA 2: TGGTGGCTACGACGGGATT
B24: ACGCAUC (DNA:RNA)
RNA: B1 RNA with A27G, G28C, C30U, A31C
DNA 1: CAATCTGAATTCCGGTCTCCC
DNA 2: TGGTGGCTACGACGGGATT
B25: ACGCAUA (DNA:RNA)
RNA: B1 RNA with A27G, G28C, C30U
DNA 1: CAATCTGAATTCCGGTCTCCC
DNA 2: TGGTGGCTACGACGGGATT
B26: GCCAUGU (DNA:RNA)
RNA: B1 RNA with A25G, A27C, G28A, A29U, C30G, A31U
DNA 1: CAATCTGAATTCCGGTCTCCC
DNA 2: TGGTGGCTACGACGGGATT
B27: GCAUAGU (DNA:RNA)
RNA: B1 RNA with A25G, G28U, C30G, A31U
DNA 1: CAATCTGAATTCCGGTCTCCC
DNA 2: TGGTGGCTACGACGGGATT
B28: GCAUUGU (DNA:RNA)
RNA: B1 RNA with A25G, G28U, A29U, C30G, A31U
DNA 1: CAATCTGAATTCCGGTCTCCC
DNA 2: TGGTGGCTACGACGGGATT
B29: GCAAUGU (DNA:RNA)
RNA: B1 RNA with A25G, G28A, A29U, C30G, A31U
DNA 1: CAATCTGAATTCCGGTCTCCC
DNA 2: TGGTGGCTACGACGGGATT
B30: GCAUGUU (DNA:RNA)
RNA: B1 RNA with A25G, G28U, A29G, C30U, A31U
DNA 1: CAATCTGAATTCCGGTCTCCC
DNA 2: TGGTGGCTACGACGGGATT
B31: CGCAUGU (DNA:RNA)
RNA: B4 RNA with U25C, U27C, C28A, U30G, G31U
DNA 1: CAATCTGAATTCCGGTCTCCC
DNA 2: TGGTGGCTACGACGGGATT
B32: CCCCGCA (DNA:RNA)
RNA: B1 RNA with A25C, A27C, G28C, A29G
DNA 1: CAATCTGAATTCCGGTCTCCC
DNA 2: TGGTGGCTACGACGGGATT
B33: CCGCAUG (DNA:RNA)
RNA: B4 RNA with U25C, G26C, U27G, U29A
DNA 1: CAATCTGAATTCCGGTCTCCC
DNA 2: TGGTGGCTACGACGGGATT
B34: ACGCAUG (DNA:RNA)
RNA: B1 RNA with A27G, G28C, C30U, A31G
DNA 1: CAATCTGAATTCCGGTCTCCC
DNA 2: TGGTGGCTACGACGGGATT
B35: CGCAUUG (DNA:RNA)
RNA: B4 RNA with U25C, U27C, C28A
DNA 1: CAATCTGAATTCCGGTCTCCC
DNA 2: TGGTGGCTACGACGGGATT

What follows are binders tested against T1, RBFOX1 RRM (Homo sapiens, UniProt Q9NWB1 109-208) (assay: EMSA; HiTS-Eq, 1 nM pool, 10 min; buffer printed only for the single-RNA assays: 10 mM Tris pH 7.5, 150 mM NaCl, 3.4 mM EDTA, 0.001% NP-40, 30 C). Conditions: tags: His6 N-terminal (pET28a); label: 5' 32P.
T1 sequence: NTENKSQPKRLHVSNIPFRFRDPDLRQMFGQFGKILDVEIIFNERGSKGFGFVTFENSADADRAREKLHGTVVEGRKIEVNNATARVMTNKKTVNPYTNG
Summary of the method: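 Purified RbFox RRM, wild type or mutant, was incubated for 10 min in 50 µL with 1 nM of a 5′-radiolabelled RNA pool carrying 7 randomized nucleotides, whose flanks were annealed to DNA oligonucleotides, over a series of increasing protein concentrations. Unbound RNA was resolved on 8% native PAGE, cut out, reverse-transcribed, barcoded by PCR and sequenced on an Illumina HiSeq 2500. Relative association constants were derived from changes in read counts for each RNA species versus the control reaction and normalised to the cognate motif.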

Row | Binder | binding signal
1 | B1 | 0.00018 KA relative to UGCAUGU
2 | B2 | 0.000713 KA relative to UGCAUGU
3 | B3 | 0.00447 KA relative to UGCAUGU
4 | B4 | 0.0447 KA relative to UGCAUGU
5 | B5 | 0.0277 KA relative to UGCAUGU
6 | B6 | 0.0953 KA relative to UGCAUGU
7 | B7 | 0.0333 KA relative to UGCAUGU
8 | B8 | 0.0236 KA relative to UGCAUGU
9 | B9 | 0.0249 KA relative to UGCAUGU
10 | B10 | 0.0242 KA relative to UGCAUGU
11 | B11 | 0.0323 KA relative to UGCAUGU
12 | B12 | 0.0194 KA relative to UGCAUGU
13 | B13 | 0.0229 KA relative to UGCAUGU
14 | B14 | 0.0214 KA relative to UGCAUGU
15 | B15 | 0.0283 KA relative to UGCAUGU
16 | B16 | 0.000855 KA relative to UGCAUGU
17 | B17 | 0.0258 KA relative to UGCAUGU
18 | B18 | 0.00241 KA relative to UGCAUGU

Row | Binder | binding signal
19 | B19 | 0.0169 KA relative to UGCAUGU
20 | B20 | 0.0159 KA relative to UGCAUGU
21 | B21 | 0.0145 KA relative to UGCAUGU
22 | B22 | 0.0165 KA relative to UGCAUGU
23 | B23 | 0.0145 KA relative to UGCAUGU
24 | B24 | 0.00881 KA relative to UGCAUGU
25 | B25 | 0.00394 KA relative to UGCAUGU
26 | B26 | 0.0117 KA relative to UGCAUGU
27 | B27 | 0.0104 KA relative to UGCAUGU
28 | B28 | 0.0129 KA relative to UGCAUGU
29 | B29 | 0.01 KA relative to UGCAUGU
30 | B30 | 0.635 KA relative to UGCAUGU
31 | B31 | 0.735 KA relative to UGCAUGU
32 | B32 | 0.0132 KA relative to UGCAUGU
33 | B33 | 0.806 KA relative to UGCAUGU
34 | B34 | 0.697 KA relative to UGCAUGU
35 | B35 | 0.0131 KA relative to UGCAUGU

Reference: PMC9911399, “Two distinct binding modes provide the RNA-binding protein RbFox with extraordinary sequence specificity”
